sEH act: soluble epoxide hydrolase (human) activation. P34913. purified human sEH enzymatic activity, activator screen. activation, % at 2 µM. actives 0.04% (n = 91,000); in the data active = activation above about 37%
sEH inh: inhibitors of human soluble epoxide hydrolase; inhibition, % at 2 µM; recombinant human sEH enzymatic activity assay; actives 0.34% (n = 91,000); P34913; in the data active = inhibition above about 80%
CYP2C9 inhib: human CYP2C9 inhibition; AID 777; CYP2C9 Supersomes, luciferin-H conversion, luminescence; P11712; inhibition, % at 5 µM; actives 20% (n = 96,000);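 active = blocking of liver enzyme CYP2C9 beyond about 50% at 5 µM, limit read from the data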
Target sequence (P11712 whole entry, looked up): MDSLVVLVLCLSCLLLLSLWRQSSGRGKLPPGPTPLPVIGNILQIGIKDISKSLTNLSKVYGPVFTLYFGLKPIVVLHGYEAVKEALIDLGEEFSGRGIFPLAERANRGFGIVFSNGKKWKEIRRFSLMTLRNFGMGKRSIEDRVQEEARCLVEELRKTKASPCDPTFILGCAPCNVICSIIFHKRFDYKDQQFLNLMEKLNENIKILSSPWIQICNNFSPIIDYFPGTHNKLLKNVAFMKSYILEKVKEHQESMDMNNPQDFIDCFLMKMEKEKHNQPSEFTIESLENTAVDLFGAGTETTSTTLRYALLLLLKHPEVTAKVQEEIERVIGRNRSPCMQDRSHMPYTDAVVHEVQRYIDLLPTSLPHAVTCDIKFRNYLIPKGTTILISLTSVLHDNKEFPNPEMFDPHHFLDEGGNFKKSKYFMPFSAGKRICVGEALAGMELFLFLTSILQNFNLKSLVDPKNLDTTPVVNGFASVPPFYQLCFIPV
CYP2C19 inhib: blocks human cytochrome P450 2C19. inhibition, % at 5 µM. actives 21% (n = 96,000). CYP2C19 Supersomes, luciferin-H EGE luminescence, 30 min. P33261;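 active = CYP2C19 inhibition above a set limit at 5 µM in the primary screen, cut at about 50% in these data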;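 also: plate controls were negative control wells for no effect and 2.5 mM tranylcypromine positive control for full effect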
CYP2C19 activ: increases human CYP2C19 enzyme activity | P33261 | 96,000 tested, under 10 active | activation factor at 5 µM | recombinant CYP2C19, luciferin-H EGE luminescence; active compounds read high; 0 = fully inhibited enzyme, 1 = untreated enzyme;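 active = activation factor of at least 2 at 5 µM in the primary screen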;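 also: 0 = wells with 2.5 mM tranylcypromine and 1 = vehicle-only wells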
CYP2C9 activ: activators of human CYP2C9; P11712; recombinant CYP2C9, luciferin-H conversion, luminescence; active compounds read high; factor 1 = untreated enzyme, 0 = blocked; activation factor at 5 µM; actives 1.4% (n = 96,000); AID 1024;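 active = activation factor of 2 or more for CYP2C9 at a 5 µM dose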;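 also: 0 = sulfaphenazole-blocked wells and 1 = vehicle-only wells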
The depositor's hits bear a star; / = no result given. An excerpt weighted towards active compounds, which were near 27% of everything screened.

SMILES	sEH act	sEH inh	CYP2C9 inhib	CYP2C19 inhib	CYP2C19 activ	CYP2C9 activ
c1cncc(CNc2ccc3c(c2)OCO3)c1	-1	0	83*	89*	0.1	0.2
c1ccc(Nc2nn[nH]n2)cc1	/	/	-13	-12	1.1	1.1
CC1CCN(C(=O)CCc2ccc(S(=O)(=O)NC(C)C)cc2)CC1	-5	5	46	53*	0.5	0.5
COc1ccc(C(=O)O)cc1NS(=O)(=O)c1cccc2nsnc12	/	/	-7	-10	1.1	1.1
Cc1ccc2nc3c(cc(C#N)c(=O)n3CC3CCCO3)c(=O)n2c1 (stereo not drawn)	/	/	13	2	1	0.9
O=C1C(NS(=O)(=O)c2cccs2)=C(N2CCN(c3cccc(Cl)c3)CC2)C(=O)c2ccccc21	6	-6	78*	51*	0.5	0.2
CCCc1cc(=O)[nH]c(/N=C(\N)Nc2ccccc2)n1	13	-13	9	0	1	0.9
CCc1c(C)nc(SCC(=O)N2CCc3ccccc32)[nH]c1=O	-10	9	9	8	0.9	0.9
CCCCn1c(SCC(=O)N2CCN(c3ccccc3)CC2)nc2ccsc2c1=O	/	/	88*	51*	0.5	0.1
COc1ccccc1N1CCN(C(=O)C2c3ccccc3Oc3ccccc32)CC1	/	/	100*	98*	0	0
CCOC(=O)C1CCN(C(=O)CSc2ccccc2)CC1	2	-4	31	64*	0.4	0.7
c1ccc(CSc2nnc(-c3ccccn3)n2-c2ccccc2)cc1	23	-26	99*	24	0.8	0
O=C(c1ccccc1F)N(Cc1ccccc1)C1CCS(=O)(=O)C1 (stereo not drawn)	9	-10	8	32	0.7	0.9
FC(F)(F)c1nc(N2CCCC2)ncc1-c1nnnn1-c1ccc(Cl)cc1	-39	40	39	90*	0.1	0.6
Cn1cccc1Cc1nnc(SCC(=O)Nc2ccc3c(c2)OCO3)n1CCc1ccccc1	/	/	57*	55*	0.4	0.4
CC(=O)Nc1ccc(S(=O)(=O)N(C)CC(=O)OCC(=O)N2CCc3ccccc32)cc1	-6	4	36	21	0.8	0.6
CCN(CC)c1ccc(NC(=O)COC(=O)C23CCC(=O)N2c2ccccc2S3)cc1 (stereo not drawn)	0	3	33	8	0.9	0.7
COc1ccccc1CCn1cnc2c3cc(C)ccc3n(C)c2c1=O	0	3	71*	93*	0.1	0.3
Cc1ccc2nc(SCCC(=O)O)cc(C)c2c1	4	-4	9	1	1	0.9
O=C(CSc1nnc(COc2cccc3cccnc23)o1)N1CCc2ccccc21	6	-5	6	5	0.9	0.9
COc1cccc(C(=O)NCCC2=CCCCC2)c1OC	-17	15	29	100*	0	0.7
CCOCCCNCC(=O)N1CCN(S(=O)(=O)c2ccc(C)cc2)CC1	2	1	-2	0	1	1
Cc1[nH]c(=O)[nH]c(=O)c1S(=O)(=O)NCCOC12CC3CC(CC(C3)C1)C2	/	/	3	-2	1	1
CC(C)CNCC(=O)N1c2ccccc2Sc2ccccc21	-11	11	5	-1	1	0.9
CC(C)NC(=O)c1ccc(-c2cccc(C(F)(F)F)c2)o1	0	3	-35	7	0.9	1.4
SMILES	sEH act	sEH inh	CYP2C9 inhib	CYP2C19 inhib	CYP2C19 activ	CYP2C9 activ
O=C(CCc1n[nH]c(=O)[nH]c1=O)N1CCOCC1	13	-16	-2	-7	1.1	1
O=C(Nc1cnn(Cc2ccccc2)c1)NC12CC3CC(CC(C3)C1)C2	-92	92*	3	0	1	1
CC1=Nc2cccc3cccc(c23)N1	2	0	4	1	1	1
O=C(CSCc1ccccc1)Nc1ccc(Cl)cn1	0	0	70*	64*	0.4	0.3
COc1ccc(-c2nc(NC(=O)Cn3ccc(C(F)(F)F)n3)sc2C)cc1	-14	16	40	57*	0.4	0.6
Cc1ccccc1NC(=O)Cc1nc(CSc2nnc(-c3ccc4c(c3)OCO4)o2)cs1	15	-17	-8	63*	0.4	1.1
CCOc1ccc(C2N(c3ccc(F)cc3)C(=O)C3CCCN32)cc1 (stereo not drawn)	-9	6	83*	83*	0.2	0.2
COc1ccccc1-n1c(CNC(=O)COc2ccccc2)n[nH]c1=S	0	1	-9	33	0.7	1.1
CC(C)CNS(=O)(=O)c1ccc2c(c1)OCCO2	-11	10	31	42	0.6	0.7
CCc1ccc(OCC(=O)Nc2ccc(S(=O)(=O)N3CCCC3)cc2)c(Br)c1	-54	54	-19	-19	1.2	1.2
CS(=O)(=O)NCc1csc(-c2ccccc2)n1	/	/	7	5	0.9	0.9
O=C(CN1CCN(Cc2ccc(F)cc2Cl)C1=O)NCCc1ccc(Cl)cc1	-37	39	67*	37	0.6	0.3
COc1cccc(-c2csc3nnc(SCC(=O)NCc4cccs4)n23)c1	-2	4	40	59*	0.4	0.6
O=C(CSc1nnc(CNC(=O)c2cccs2)o1)NC1CCCC1	1	2	/	/	/	/
CCOc1ccc(N(Cc2cc3ccc(C)cc3[nH]c2=O)S(C)(=O)=O)cc1	-2	0	4	11	0.9	1
O=S(=O)(c1ccc(OCC(O)CN2CCc3ccccc3C2)cc1)N1CCOCC1 (stereo not drawn)	-4	3	9	-3	1	0.9
Fc1ccccc1COc1ccc(/C=N/n2cnnc2)cc1	9	-8	95*	97*	0	0.1
Cc1ccc(C)c(/C(O)=C2\C(=O)C(=O)N(Cc3cccnc3)C2c2cccnc2)c1 (stereo not drawn)	5	-5	51*	1	1	0.5
Cc1c(C(=O)Nc2ccncc2)sc2nc(-c3ccc(F)cc3)cn12	/	/	74*	45	0.6	0.3
Cc1ccc(OCCCCn2ccnc2)c(Cl)c1	-8	6	98*	100*	0	0
COc1ccc(-n2c(Cc3cccn3C)nnc2SCC(=O)NCC2CCCO2)cc1 (stereo not drawn)	-9	8	-7	-16	1.2	1.1
COc1cccc(/C=N/Nc2nc(Nc3ccccc3)nc(-n3nc(C)cc3C)n2)c1O	8	-10	79*	68*	0.3	0.2
CNS(=O)(=O)c1ccc(NC(=O)c2nc3nc(C)cc(C(F)F)n3n2)cc1	-5	5	-26	3	1	1.3
CC1Cc2ccccc2N1C(=O)C1CCCN(S(=O)(=O)c2cccc3cccnc23)C1 (stereo not drawn)	/	/	27	78*	0.2	0.7
Cc1cccc(C)c1N(CC(=O)NN=C1CCCCCC1)S(C)(=O)=O	3	-5	17	22	0.8	0.8
O=C(CN1C(=O)CCSc2ccccc21)Nc1ccc2c(c1)OCO2	/	/	70*	90*	0.1	0.3

Screening data from PubChem.
